Test results published in publication PMC4552634, “A New Set of Chemical Starting Points with Plasmodium falciparum Transmission-Blocking Potential for Antimalarial Drug Discovery” (PLoS ONE, 2015).
Out of some 13,000 compounds screened, about 3,200 (25%) showed an effect of 50% or more. The list shows a part of the results.

Test system: P. falciparum stage V gametocytes
Parameters: BacTiter-Glo ATP luminescence viability of purified stage V gametocytes in 384-well plates, per cent inhibition versus DMSO
Details: 48 h, 5 µM; inhibitor

| SMILES | % Inhibition [%] |
| --- | --- |
| Cc1cc2c(cc1C(F)(F)F)N(C(=O)Nc1cccc(C(=O)NC3CCN(Cc4ccccc4)CC3)c1)CC2 [TCMDC-139972] | -14.42 |
| COc1ccc2nccc([C@@H](O)CN3CCC(NCCOc4ccc(F)cc4Cl)CC3)c2c1 [TCMDC-140660] | 20.67 |
| Fc1ccc(N(c2nc(-c3cc(F)cc(C(F)(F)F)c3)cs2)C2CCNCC2)cc1 [TCMDC-136656] | 103.4 |
| CC1(CCCCN2CCC(Oc3ccc(F)cc3F)CC2)C(=O)Nc2ccccc21 (stereo not drawn) [TCMDC-140794] | -43.13 |
| CCCCCCNC(=O)C1Cc2c([nH]c3ccc(C)cc23)C2(CCN(CCc3ccccc3)CC2)N1 (stereo not drawn) [TCMDC-141092] | -44.59 |
| Cc1cc2ncn(-c3nccc(NCc4cccnc4)n3)c2cc1C [TCMDC-135879] | 55.3 |
| Cc1ccc(Cn2cnc(N3CC(C)NC(C)C3)cc2=O)cc1NC(=O)Nc1ccc(-c2ccccc2)cc1 (stereo not drawn) [TCMDC-133371] | 24.76 |
| C(=NNc1ccnc2ccccc12)c1ccncc1 [TCMDC-142016] | -6.172 |
| CCN(C)C(=O)n1ncc2c3c(N)nc(N)nc3ccc21 [TCMDC-137828] | 19.76 |
| O=C(c1ccc(O)c(-c2cc(Cl)cc(Cl)c2)c1)N1CCCC1 [TCMDC-140161] | -10.57 |
| O=C(Nc1cccc(CN2CCCN(Cc3ncc[nH]3)CC2)c1)c1ccc(Cl)c(Cl)c1 [TCMDC-141833] | -19.06 |
| Cc1cccc(Oc2cccc3[nH]nc(N)c23)c1 [TCMDC-131935] | -73.01 |
| CC(=O)CCc1ccc(OCCN(Cc2ccccc2C(F)(F)F)c2ccc(C#N)c(C(F)(F)F)c2)cc1 [TCMDC-135737] | 23.15 |
| Fc1ccc(-c2cncc(Nc3ccncc3)n2)cc1 [TCMDC-134499] | 21.35 |
| CC(C)(C)c1nn(-c2ccccc2)c2[nH]c(=O)c(CNCc3ccccc3)cc12 [TCMDC-123911] | -3.272 |
| Cc1cccc(CNc2ncc(C)c(NCCC(=O)Nc3ccccc3)n2)c1 [TCMDC-134848] | 47.31 |
| Cc1cccc2nc(-c3cccc(-c4ccc(CNCCCN5CCCC5=O)cc4)c3)[nH]c12.O=C(O)C(F)(F)F [TCMDC-132753] | 7.956 |
| CN(C)Cc1cccc(-c2ccc(Nc3nccc(NCC(O)c4ccccc4)n3)cc2)c1 (stereo not drawn) [TCMDC-136470] | 73.29 |
| CCOc1c(CNCCCNc2nc3ccccc3[nH]2)cc(I)cc1OC [TCMDC-140105] | 34.54 |
| N#CC(c1cccc(Cl)c1)c1ccc2c(C(F)(F)F)cc(C(F)(F)F)nc2n1 (stereo not drawn) [TCMDC-125544] | 14.86 |
| CC(C)C(C(=O)n1cc2c(ccc3nc(N)nc(N)c32)n1)C(C)C [TCMDC-137334] | -12.47 |

| SMILES | % Inhibition [%] |
| --- | --- |
| COc1ccccc1-c1[nH]c2ccccc2c1CN1CCC(c2c(C)cccc2C)CC1 [TCMDC-141628] | 83.13 |
| CNC(=O)c1cc(S(=O)(=O)Nc2ccc(OC)cc2)cs1 [TCMDC-124815] | 61.29 |
| COC(=O)COc1cc(C(=O)NCCCCN2CCC(c3ccc4c(c3OC)CCCC4)CC2)ccc1-c1ccc(Cl)cc1 [TCMDC-134372] | 38.74 |
| CC(CN(C)C)C(=O)Nc1cccc(-c2ccc(-c3nc4ccc(F)cc4[nH]3)cc2)c1 (stereo not drawn) [TCMDC-137106] | -31.14 |
| O=C(NCc1cccc(F)c1)Nc1ccc(-c2cccc(-c3nc4ccccc4[nH]3)c2)cc1 [TCMDC-133297] | 6.044 |
| O=C(/C=C/c1ccc(Cl)c(Cl)c1)NCCCCCCN1CCCN(C(=O)Nc2cc(Cl)cc(Cl)c2)CC1 [TCMDC-135936] | -15.47 |
| Cc1c(C(=O)N2CCCC(C(F)(F)F)C2)sc2cccc(F)c12 (stereo not drawn) [TCMDC-124598] | 6.461 |
| O=C(COc1ccccc1Cc1ccccc1)Nc1cc(Cl)ccc1-n1cncn1 [TCMDC-125098] | -48.08 |
| O=C(NCCN1CCCCC1)c1cccc(Nc2nccc(Nc3ccc(Oc4ccccc4)cc3)n2)c1 [TCMDC-138603] | 19.36 |
| CC(C)CCCC(C)(C)NC[C@@H](O)[C@H](Cc1ccccc1)NC(=O)c1cc(NC(C)C)cc(N2CCCCS2(=O)=O)c1 [TCMDC-135206] | 89.31 |
| CN(C)CCOc1ccc(-c2cc(-c3ccc(Cl)c(O)c3)c(-c3ccnc(N)n3)o2)cc1 [TCMDC-141332] | 28.72 |
| O=C(N[C@H]1CCN(Cc2ccc(OCCN3CCCC3)c3ccccc23)C1)c1ccc(Cl)c(Cl)c1 [TCMDC-140268] | 76.23 |
| N=C(NCC1CC1c1ccccc1)c1cccc(C(=N)NCC2CC2c2ccccc2)n1 (stereo not drawn) [TCMDC-137456] | 113.7 |
| Cc1cc(N)nc2cc(CNCCc3ccccc3Br)ccc12 [TCMDC-138095] | 22.25 |
| CC(C)CCN1CCCN(Cc2ccc(C(=O)Nc3ccc(Cl)cc3)cc2)CC1 [TCMDC-136413] | 0.3374 |
| O=C(/C=C/c1ccc(Cl)c(Cl)c1)NC1CCC(CN2CCC(Cc3c[nH]c4ccccc34)CC2)CC1 (stereo not drawn) [TCMDC-140141] | 5.841 |
| CCc1nc2c(cnn2CC)c(NC2CCOCC2)c1CNC(=O)N1CCOCC1 [TCMDC-136620] | 94.41 |
| O=C(O)C(F)(F)F.c1cncc(CCNCc2ccc(-c3cccc(-c4nc5ccccc5[nH]4)c3)cc2)c1 [TCMDC-132554] | 4.222 |
| O=C(N[C@@H](Cc1ccccc1)C(=O)NCCN1CCCCC1)c1ccc(O)c(-c2ccc(Cl)c(Cl)c2)c1 [TCMDC-140859] | 10.94 |
| Cc1cnc(NCC2CCCCC2)nc1NCC(=O)Nc1ccccc1 [TCMDC-134753] | -41.32 |
| Nc1ccc(-c2ccc3ccnc(N)c3c2)cn1 [TCMDC-133428] | 40.89 |
